Test results from PubChem BioAssay (NCI).
Several values for one entry are separate records, joined by “and”; a condition that tells them apart may be missing. Equal values may be shown once. This is part of a sample that, as a whole, favours compounds with a hit. Of some 83,000 tested, about 20% had one in any assay.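 Single-dose data. Exposure time 48 hours. Values below 10 considered active.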 Values without a mark were called inactive. Activity calls are given as the source filed them.

Each molecule was assayed on HL-60(TB) leukemia (assay: NCI-60 one-dose screen, 48 h (100 = growth as untreated, 0 = no growth, -100 = all killed)). Conditions: 10 µM unless noted.
Work on `CCCCCCNc1cc(C)nc2ccc(OC)cc12` yielded a growth of 63.3%.
With `O=C(O)CC1Sc2ccccc2NC1=O` (stereo not given) the growth was 115%.
In the case of `Cn1ncc2c(Nc3ccc(Br)cc3)nc(Nc3ccc(Br)cc3)nc21`, the growth is reported as 69.2%.
`Cc1c2c(nn1C(=O)c1nn(-c3ccc(Cl)cc3)cc1O)-c1ccccc1CC2` was tested, and the growth was -43.4% (active).
With `O=S(=O)(NCCCNc1cc(-c2cn(-c3ccccc3)nc2-c2cccc(O)c2)ccn1)c1ccc(Cl)cc1` the growth was 1.22% (active).
With `COc1cc2c(cc1-c1c(C)noc1C)ncc1nc(C3CCOCC3)n([C@@H](C)COC(F)F)c12` the growth was 24.7%.
Work on `CC1=C/C(O)CC(=O)Cc2nc(co2)C(=O)N2CCC=C2C(=O)OC(C(C)C)C(C)/C=C\C(=O)NC/C=C\1` (stereo not given) yielded a growth of 56.4%.
Molecule `O=C1C=CC2(NN=C(c3ccccc3)N2c2cccc(Cl)c2)c2cccc(O)c21` (stereo not given) has a growth of 21.8%.
In the case of `OC(COc1ccccc1Cl)COc1ccccc1Cl`, the growth is reported as 94.3%.
Molecule `COc1ccc(C(=O)C2C(c3ccc(OC)cc3)CN(C)C23C(=O)Nc2ccccc23)cc1` (stereo not given) has a growth of 99.1%.
`N#CC1CCc2c(c(-c3cn[nH]c3C(F)(F)F)nc3c(F)cc4[nH]ncc4c23)C1` (stereo not given) was tested, and the growth was 47%.
For `CC1(C)CN(Cc2ccccc2)CCN1Cc1ccccc1`, the growth was 100%.
With `Oc1c(Cl)cc(Cl)c2ccc(Cn3cc(-c4ccc(C(F)(F)F)cc4)nn3)nc12` the growth was -24.9% (active).
With `CCCCCCCCCCCCNC(=O)[C@H]1CSC(c2ccsc2)N1` (stereo not given in full) the growth was -12.6% (active).
With `N#CC1c2ccccc2C=CN1C(=O)c1ccccc1` (stereo not given) the growth was 93.2% and 71.1%.
Work on `O=C(O)c1ccc[n+](CC(=O)N2CCN(c3cc4c(cc3F)c(=O)c(C(=O)O)cn4C3CC3)CC2)c1` yielded a growth of 97.6%.
For `CCc1ccc(C(=O)/C=C/C23c4ccccc4C(c4ccccc42)C2C(=O)NC(=O)C23)cc1` (stereo not given), the growth was -12.3% (active).
`Cc1ccc2[nH]c(=O)cc(-n3nncc3Cn3c4ccccc4c4ccccc43)c2c1` was tested, and the growth was 107%.
Work on `CCOC(=O)C(CCC(C)C)C(=O)OCC` yielded a growth of 72.8%.
`COc1cc2nc(Cl)nc(NCCO)c2cc1OC` showed a growth of 104%.
With `COc1ccc2c(=O)cc(C(Cl)(Cl)Cl)oc2c1` the growth was -32.6% (active).
`CCn1ccnc1C(=O)/C=C/c1ccc(CC(=O)Nc2ccc(F)cc2)cc1` was tested, and the growth was 27.9%.
With `CS(=O)(=O)c1ccc(C(=O)N/N=C/c2ccccc2O)cc1` the growth was 6.35% (active).
With `O=C(CCN1C(=O)/C(=C/c2ccc(O)cc2)SC1=S)Nc1ccccc1` the growth was 61.2%.
`O=C1CSC2=NCCN12` was tested, and the growth was 106% and 86.3%.
In the case of `CC1CCCc2sc3nc(NNC(=O)c4cnccn4)n(-c4ccccc4)c(=O)c3c21` (stereo not given), the growth is reported as -33.4% (active) and -12.4% (active).
In the case of `IC(I)I`, the growth is reported as 98.3%.
`O=S(=O)(c1ccccc1)n1cc2c(c1)-c1nc(Nc3ncccn3)sc1CC2` gave a growth of 66.2%.
`CC(C)CNC(=O)c1ccccc1C(=O)NC1(C(=O)NCC(C)C)CCCC1` was tested, and the growth was 92.9% and 97.4%.
`COCCn1cc(-c2nc(-c3cc4cccnc4n3CCOC)cs2)c2cc(OC)ccc21` gave a growth of 95.6%.
In the case of `O=c1[nH]c(=S)[nH]c(=O)n1Cc1cccc2ccccc12`, the growth is reported as 101%.
Molecule `COC(=O)c1ccccc1Cl` has a growth of 97.3%.
For `Nc1nc(Cl)c2ncn(Cc3cc4c(cc3I)OCO4)c2n1`, the growth was 52.3%.
`COc1ccc(/C=C2\COc3ccc(O)cc3C2=O)c(OC)c1OC` showed a growth of 12.7%.
With `COc1cc(OC)cc(-c2cncn2-c2ccc(-c3nc4cc(OC)cc(OC)c4s3)cc2)c1` the growth was 41%.
`N#C/C(=C\c1ccc(-c2ccc(Cl)cc2)o1)C(=O)Nc1ncc(Cc2ccc(Cl)cc2)s1` was tested, and the growth was 80.1%.
`CC(=O)[C@H]1CC[C@H]2[C@@H]3C[C@H](C)C4=CC(=O)CC[C@]4(C)[C@H]3C(=O)C[C@]12C` gave a growth of 79.7%.
Work on `COc1ccc(Br)c2c1C(=O)CC2` yielded a growth of 151%.
Molecule `Nc1nc(N)c2cc(Sc3ccc(Cl)cc3)ccc2n1` has a growth of 27.5%.
For `CCN(CC)c1ccc2nc3ccc(=[N+](CC)CC)cc-3oc2c1`, the growth was -12.7% (active).
